Several values for one entry are separate records, joined by “and”; a condition that tells them apart may be missing. Identical values can stand only once. Inconclusive results are not listed. A structure can be active in one record and inactive in another. Activity calls are given as the source filed them. Unless noted, calls follow the shape of the dose curve; as a rule, active = well fitted curve in the direction sought with a large enough effect in the repeat runs; inconclusive = weak or mixed curves; inactive = no such curve, though single readings can be large; an effect the other way counts as inactive or inconclusive.
What was measured:
[1] = qHTS assay for small molecule agonists of the p53 signaling pathway (AID 651631; calls by dose curve; also: nearly all actives have a fitted effect of over 15% in size; also: potency is read from the fitted curve at half-maximal effect)
How it was run: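 Beta-lactamase reporter activity under p53 response elements was quantified in HCT-116 cells by FRET fluorescence, following 16 h incubation with test compounds at 37 °C and 2 h substrate development at room temperature.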

[2] = qHTS assay for small molecule agonists of the p53 signaling pathway - cell viability (AID 651633; calls by dose curve; also: nearly all actives have a fitted effect of over 30% in size; also: potency is read from the fitted curve at half-maximal effect)
How it was run: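 p53RE-bla cells were treated with compound for 16 hours at 37 C. Cytotoxicity was then measured as CellTiter-Glo luminescence after 30 min at room temperature.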

[3] = qHTS assay for small molecules that induce genotoxicity in human embryonic kidney cells expressing luciferase-tagged ATAD5 - cell viability (AID 651634; calls by dose curve; also: nearly all actives have a fitted effect of over 25% in size; also: potency is read from the fitted curve at half-maximal effect)
How it was run: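 After 15.5 hr incubation with compound at 37C, 5% CO2, HEK293T ATAD5-luciferase cells received CellTiter-Fluor reagent; fluorescence intensity was quantified following 30 min at 37C.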

[4] = qHTS assay for small molecule disruptors of the mitochondrial membrane potential - cell viability (AID 720634; calls by dose curve; also: nearly all actives have a fitted effect of over 20% in size; also: potency is read from the fitted curve at half-maximal effect)
How it was run: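 ATP-based luminescent viability readout (CellTiter-Glo, 30 min, room temperature) in HepG2 cells multiplexed with the m-MPI membrane potential dye; compound exposure lasted 1 hr at 37 C.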

[5] = qHTS assay for small molecule disruptors of the mitochondrial membrane potential (AID 720635); also: potency is read from the fitted curve at half-maximal effect
How it was run: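 HepG2 cells exposed to compound 1 hr at 37C, then Mito-MPS dye 30 min. Ratio read of aggregate (540/590 nm) versus monomer (490/535 nm) fluorescence.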

[6] = qHTS assay to test for compound auto fluorescence at 590 nm (red) in HepG2 cells (AID 720674)
How it was run: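 Fluorescence at 590 nm emission following 540 nm excitation was recorded from HepG2 wells one hour after compound transfer, with DMSO-only wells as vehicle and Rose Bengal sodium equivalency as the scale.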

[7] = qHTS assay to test for compound auto fluorescence at 535 nm (green) in HepG2 cells (AID 720675)
[8] = qHTS assay to test for compound auto fluorescence at 460 nm (blue) in HEK293 cells (AID 720678); also: potency is read from the fitted curve at half-maximal effect
How it was run: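 Measured: blue fluorescence (Ex 405/Em 460 nm) of compound-treated HEK293 cells, incubated overnight at 37C with 5% CO2 and scaled to triamterene equivalents.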

[9] = qHTS assay to test for compound auto fluorescence at 590 nm (red) in HEK293 cells (AID 720679)
How it was run: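 Using HEK293 cells at 2,000 per well, the screen added 23 nL of each compound after cell attachment and incubated overnight (37C, 5% CO2). The plate reader then captured red-label fluorescence, Ex/Em 540/590nm.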

[10] = qHTS assay for small molecules that induce genotoxicity in human embryonic kidney cells expressing luciferase-tagged ATAD5 (AID 651632); also: nearly all actives have a fitted effect of over 15% in size
How it was run: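 Quantitative HTS in HEK293T expressing luciferase-tagged ATAD5, whose levels rise upon DNA damage. Exposure ran 16 hr at 37C and 5% CO2, with luminescence read 30 min after Amplite addition at room temperature.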

Measured: Potency
Tags tell the direction and shape of the fitted curve or compound fluorescence and quenching.

Cc1cc(=O)oc2cc(O)ccc12
active: [1] 61.1 µM and 48.6 µM | [8] 11.2 µM [fluorescent] and 39.8 µM [fluorescent] and 35.5 µM [fluorescent]
not listed: [10]
inactive: all other assays above

COc1ccc(C(Cl)=C(c2ccc(OC)cc2)c2ccc(OC)cc2)cc1
active: [5] 13.6 µM and 21.7 µM
inactive: all other assays above

Nc1ccc(S(N)(=O)=O)cc1
not listed: [10]
inactive: all other assays above

CCCCNC(=O)NS(=O)(=O)c1ccc(C)cc1
not listed: [10]
inactive: all other assays above

Cc1ncc([N+](=O)[O-])n1C
inactive: all assays above

O=C1c2c(O)cccc2Cc2cccc(O)c21
not listed: [5]
inactive: all other assays above

CCCCOC(=O)c1ccc(O)cc1
active: [5] 23.7 µM and 9.81 µM and 19.3 µM
not listed: [10]
inactive: all other assays above

COc1ccc2c(c1)c(CC(=O)O)c(C)n2C(=O)c1ccc(Cl)cc1
not listed: [5]
inactive: all other assays above

CS(=O)(=O)OCCCCOS(C)(=O)=O
inactive: all assays above

NC(CO)(CO)CO
not listed: [10]
inactive: all other assays above

CCCCC1(COC(=O)CCC(=O)O)C(=O)N(c2ccccc2)N(c2ccccc2)C1=O
inactive: all assays above

Oc1ccccc1
not listed: [10]
inactive: all other assays above

CCCCCCCC(=O)OCC(COC(=O)CCCCCCC)OC(=O)CCCCCCC
inactive: all assays above

O=C(O)CC(O)C(=O)O (stereo not drawn)
inactive: all assays above

CC1(C)O[C@@H]2C[C@H]3[C@@H]4CCC5=CC(=O)C=C[C@]5(C)[C@@]4(F)[C@@H](O)C[C@]3(C)[C@]2(C(=O)CO)O1
inactive: all assays above

CC(=O)C(=O)O
inactive: all assays above

CN(C)C(=O)Nc1ccc(Cl)c(Cl)c1
active: [5] 29.8 µM
not listed: [10]
inactive: all other assays above

NC(=O)n1c(O)c(C(=O)c2cccs2)c2cc(Cl)ccc21
active: [1] 5.96 µM | [2] 8.41 µM | [5] 11.9 µM
not listed: [3]
inactive: all other assays above

CC12CCC(CC1)C(C)(C)O2
inactive: all assays above

OC[C@H]1O[C@H](O[C@]2(CCl)O[C@H](CCl)[C@@H](O)[C@@H]2O)[C@H](O)[C@@H](O)[C@H]1Cl
inactive: all assays above

Cc1ncc([N+](=O)[O-])n1CCO
not listed: [10]
inactive: all other assays above

CCCc1cc(=O)[nH]c(=S)[nH]1
inactive: all assays above

CCOc1ccc(NC(C)=O)cc1
not listed: [10]
inactive: all other assays above

Cc1c(C(=O)O)c(O)cc2c1C(=O)c1c(O)c([C@@H]3O[C@H](CO)[C@@H](O)[C@H](O)[C@H]3O)c(O)c(O)c1C2=O
active: [3] 11.9 µM and 37.6 µM and 54.5 µM
inactive: all other assays above

CCOC(N)=O
inactive: all assays above

CCc1nc(N)nc(N)c1-c1ccc(Cl)cc1
active: [1] 8.41 µM | [2] 10.6 µM and 12.4 µM
not listed: [10]
inactive: all other assays above

O=c1[nH]cc(F)c(=O)[nH]1
active: [1] 4.22 µM and 3.57 µM and 1.57 µM | [2] 1.06 µM and 991 nM
not listed: [10]
inactive: all other assays above

CC1(C)S[C@@H]2[C@H](NC(=O)[C@H](N)c3ccccc3)C(=O)N2[C@H]1C(=O)O
not listed: [4] | [5]
inactive: all other assays above

Nc1ccc([N+](=O)[O-])cc1O
active: [3] 54.5 µM | [5] 17.2 µM
not listed: [1] | [10]
inactive: all other assays above

NS(=O)(=O)c1cc2c(cc1Cl)NCNS2(=O)=O
not listed: [10]
inactive: all other assays above

C=C1CC[C@H](O)C/C1=C\C=C1/CCC[C@]2(C)[C@@H]([C@H](C)CCCC(C)C)CC[C@@H]12
active: [2] 26.6 µM and 60.6 µM
not listed: [1] | [3]
inactive: all other assays above

CCCCCCCCCCCC[N+](C)(C)Cc1ccccc1
active: [2] 18.8 µM and 47.6 µM and 29.7 µM | [3] 26.8 µM and 74.5 µM | [5] 8.41 µM and 19 µM and 21 µM
not listed: [1]
inactive: all other assays above

CN(C)CCOC(c1ccccc1)c1ccccc1
not listed: [1] | [10]
inactive: all other assays above

CN(C)C(=S)SC(=S)N(C)C
active: [5] 2.98 µM and 28 µM and 61.1 µM
inactive and 243 nM (active): [2]
not listed: [3] | [10]
inactive: all other assays above

Cc1cn([C@H]2C=C[C@@H](CO)O2)c(=O)[nH]c1=O
not listed: [1]
inactive: all other assays above

O=C1O[C@H]([C@@H](O)CO)C(O)=C1O
not listed: [2] | [10]
inactive: all other assays above

C[C@](N)(Cc1ccc(O)c(O)c1)C(=O)O
not listed: [5] | [10]
inactive: all other assays above

NC1CCCCC1
not listed: [1]
inactive: all other assays above

Cc1cc(C)nc(NS(=O)(=O)c2ccc(N)cc2)n1
not listed: [10]
inactive: all other assays above

CN(N=O)C(=O)N[C@@H]1[C@@H](O)[C@H](O)[C@@H](CO)O[C@@H]1O
not listed: [10]
inactive: all other assays above

CN(C)CCOC(C)(c1ccccc1)c1ccccn1 (stereo not drawn)
not listed: [5] | [10]
inactive: all other assays above

O=C1NC(=O)C(c2ccccc2)(c2ccccc2)N1
not listed: [1] | [2]
inactive: all other assays above

C=CCc1ccc(O)c(OC)c1
not listed: [5] | [10]
inactive: all other assays above

Cn1c(=O)c2c(ncn2C)n(C)c1=O
not listed: [3] | [10]
inactive: all other assays above

O=C(O)c1ccccc1
not listed: [10]
inactive: all other assays above

COc1cccc(O)c1O
active: [3] 17.9 µM
not listed: [5] | [10]
inactive: all other assays above

Nc1c(N=Nc2ccc(-c3ccc(N=Nc4cc(S(=O)(=O)O)c5ccccc5c4N)cc3)cc2)cc(S(=O)(=O)O)c2ccccc12
active: [3] 13.3 µM and 27.3 µM | [5] 17.2 µM
not listed: [1]
inactive: all other assays above

NC(=O)c1cccnc1
not listed: [10]
inactive: all other assays above

C1CCC(C(CC2CCCCN2)C2CCCCC2)CC1 (stereo not drawn)
active: [2] 23.7 µM | [3] 26.6 µM | [5] 5.96 µM
not listed: [1] | [4]
inactive: all other assays above

Cc1cccc(C)c1
not listed: [1] | [10]
inactive: all other assays above

F[B-](F)(F)F
not listed: [1] | [2]
inactive: all other assays above

CC(C)C(=O)Nc1ccc([N+](=O)[O-])c(C(F)(F)F)c1
active: [4] 12.5 µM and 27.3 µM | [5] 13.3 µM and 6.29 µM and 9.69 µM
not listed: [1]
inactive: all other assays above

CNNCc1ccc(C(=O)NC(C)C)cc1
not listed: [4] | [5] | [10]
inactive: all other assays above

CC(=O)Nc1c(I)c(NC(C)=O)c(I)c(C(=O)O)c1I
not listed: [1]
inactive: all other assays above

NS(=O)(=O)O
not listed: [10]
inactive: all other assays above

COc1ccc(OC(F)(F)F)cc1CN[C@H]1CCCN[C@H]1c1ccccc1
not listed: [5] | [10]
inactive: all other assays above

CN1CCc2cccc3c2[C@H]1Cc1ccc(O)c(O)c1-3
not listed: [1]
inactive: all other assays above
